Compounds with a hit are over-represented: about 10% of the library has one in this group of screens.
Gal4-VP16 FLuc: Gal4-VP16 reporter inhibition counter-screen; Drosophila S2 Gal4-VP16 UAS-luciferase, luminescence, 20 h; Potency, µM (highest dose often 53.6 µM), for the others: top-dose activity, negative = inhibition, most hits filed as inhibitors; 3.5% of 310,000 active;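 also: Gal4-VP16 expression switched on by copper sulfate through the metallothionein promoter; % is scaled to controls: 0 for no effect and ±100 for the full control effect; nearly all actives have a fitted effect of over 50% in size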
SW480 rerep: DNA re-replication induction in SW480 cells; SW480 DNA re-replication, Hoechst DNA content imaging, 48 h; Potency, µM (doses to about 46.1 µM), for the others: at the highest dose re-replication activation, usual class: activators; 1.8% of 340,000 active; AID 624297; also: % of control where 0% means no effect; nearly all actives have a fitted effect of over 55% in size
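Readout is total intensity of Hoechst-stained nuclei, excited at 405 nm and collected at 500-530 nm. Compound treatment lasted 48 hr at 37 C in 5% CO2 before staining.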
MCF10A rerep: inducers of DNA re-replication in MCF 10A breast cells; AID 624296; Potency, µM (top dose mostly 46.1 µM), for inactives: top-dose activity, positive = re-replication, most hits filed as activators; MCF 10A DNA re-replication, Hoechst nuclear intensity, 48 h; 2.9% of 350,000 active; also: % of control where 0% means no effect; nearly all actives have a fitted effect of over 50% in size
RORg inh: inhibitors of mouse ROR gamma transcriptional activity; Drosophila S2 Gal4-RORgamma UAS-luciferase reporter, 20 h; Potency, µM (titrated, usually from 53.6 µM), without a hit: at the highest dose activity change, negative = inhibition, most hits filed as inhibitors; 5.4% of 310,000 active; also: % is scaled to controls: 0 for no effect and ±100 for the full control effect; nearly all actives have a fitted effect of over 60% in size
Target sequence (P51450 whole entry, looked up, the tested form may be a part): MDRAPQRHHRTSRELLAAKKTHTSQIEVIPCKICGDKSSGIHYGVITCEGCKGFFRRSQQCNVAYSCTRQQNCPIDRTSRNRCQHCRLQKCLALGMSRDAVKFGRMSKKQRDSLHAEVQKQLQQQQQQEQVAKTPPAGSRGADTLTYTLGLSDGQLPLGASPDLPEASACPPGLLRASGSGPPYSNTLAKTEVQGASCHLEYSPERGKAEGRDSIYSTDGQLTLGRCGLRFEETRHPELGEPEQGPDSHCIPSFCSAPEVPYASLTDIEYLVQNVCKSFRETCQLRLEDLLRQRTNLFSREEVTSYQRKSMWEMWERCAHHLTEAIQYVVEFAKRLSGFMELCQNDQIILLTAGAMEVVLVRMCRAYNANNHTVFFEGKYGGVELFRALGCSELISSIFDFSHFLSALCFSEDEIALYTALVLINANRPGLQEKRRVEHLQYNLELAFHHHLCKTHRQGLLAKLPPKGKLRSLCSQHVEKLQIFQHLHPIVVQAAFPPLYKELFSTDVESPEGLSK
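Luminescence from a UAS-regulated Photinus luciferase reporter in stably transfected Drosophila Schneider cells is measured; decreased signal marks ROR gamma inhibition. Fusion expression is induced by 700 uM copper sulfate for 20 hr.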
ELG1 repair inh: blocks ELG1-dependent DNA repair in HEK293T cells; HEK293T ELG1-luciferase reporter, luminescence, 16 h; DNA damage induced by 5-fluorouridine; Potency, µM (series often up to 46.1 µM), for the others: top-dose activity change, negative = inhibition, usual class: inhibitors; 2.3% of 330,000 active; AID 504467; also: % is scaled to controls: 0 for no effect and ±100 for the full control effect; nearly all actives have a fitted effect of over 55% in size
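In this reporter screen, reduction of luminescence relative to DMSO vehicle indicated activity. Compounds and 5-fluorouridine were added together to 2,000 cells per well, incubated for 16 hr at 37 °C, then developed with ONE-Glo.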
* = called active by the depositor; ? = inconclusive; / = no result given; [ ] = dose if it differs, or a comment. Calls follow the shape of the dose curve; as a rule, active = well fitted curve in the direction sought with a large enough effect; inconclusive = small, poorly fitted or top-dose-only effect, or another doubt; inactive = no such curve, though single readings can be large; an effect the other way counts as inactive or inconclusive. Potency is read from the fitted curve at half-maximal effect.

SMILES	Gal4-VP16 FLuc	SW480 rerep	MCF10A rerep	RORg inh	ELG1 repair inh
Cc1oc(-c2cc(F)cc(F)c2)nc1CN1CCN(C(=O)c2ccco2)CC1	-0.2%	-2.5%	7.6%	20.4%	-18.6%
Cc1cnc(CNc2ccnc(-c3ccc(N(C)C)cc3)n2)cn1	7.6%	/	/	15.6%	/
Cc1noc(/C=C/c2ccco2)c1S(=O)(=O)N1CCC(C(=O)N2CCc3ccccc3C2)CC1	-5.1%	?	18.4µM*	-6.4%	?
Cn1c(=O)c2c(nc(NC3CCCCC3)n2CC(=O)C23CC4CC(CC(C4)C2)C3)n(C)c1=O	-2.4%	0.7%	17.0%	?	7.31µM*
COc1ccc(C(=O)NCC(=O)N=Nc2c(O)n(Cc3ccccc3)c3ccccc23)cc1OC	-5.9%	-7.3%	0.0%	-14.7%	?
NC(CC(=O)NC(c1ccccc1)(c1ccccc1)c1ccccc1)C(=O)O (stereo unspecified)	-3.7%	-10.5%	-0.2%	-0.5%	?
COCc1cc(C)nc2sc(C(=O)OC(C)C)c(N)c12	?	?	20.6µM*	-96.5%	?
COc1ccc(-n2c(=O)c(-c3cccs3)nc3cnc(Nc4cccc(OC)c4)nc32)cc1	-5.9%	/	/	22.5%	/
Cc1cc(-c2n[nH]c(=S)n2Cc2ccccc2)cs1	?	-7.1%	2.6%	5.62µM*	-4.5%
CCN=C1NN=C(c2cc(C)n(CCc3ccccc3)c2C)CS1	-2.2%	12.9%	?	0.0%	21.5%
CC(C)CN1CCc2nc(-c3ccccc3)c3c(c2CC1)COC(C)C3 (stereo unspecified)	3.3%[10 µM]	/	/	2.0%[10 µM]	/
COCCNC(=O)CSc1c2c(nc3ccc(Cl)cc13)CCCC2	-2.8%	22.6%	?	-43.6%	?
CCCS(=O)(=O)c1c(S(=O)(=O)CCC)c2cc(-c3ccncc3)ccn2c1C(=O)OC	1.7%	18.4µM*	23.1µM*	?	?
CC1(C(=O)O)CCC2(C)CCC3(C)C(=CC(=O)C4C5(C)CCC(O)C(C)(C)C5CCC43C)C2C1 (stereo unspecified)	-5.8%	3.4%	26.6µM*	-0.9%	/
O=C(NC1CCCCC1)C(c1cccs1)N(C(=O)C(F)(F)F)c1ccccc1 (stereo unspecified)	?	?	14.6µM*	-18.4%	0.5%
CC1CCCC(C)N1c1ccc(S(=O)(=O)N2CCOCC2)cc1Cl (stereo unspecified)	9.2%	?	8.2µM*	22.9%	-8.5%
C[C@@]12C(=O)Nc3ccccc3C(=O)N1[C@H]1c3cc(Cl)ccc3OC[C@@H]1[C@@H]2c1ccccc1	/	?	7.31µM*	/	?
Cc1ccc(C)c(NC(=S)Nc2cccnc2)c1	-5.0%	-3.6%	-1.0%	?	7.1%
CCOC(=O)C1CCN(CC(C)(C)NS(=O)(=O)c2ccc(C)cc2)CC1	0.0%	-5.3%	0.1%	-27.4%	?
O=C1C=C(NCc2ccccc2)c2ccccc2C1=O	?	18.4µM*	?	15.8µM*	11.6µM*
COC(=O)C1=C(C)N(c2ccc(Cl)c(Cl)c2)C(=O)C1	12.6µM*	?	?	4.47µM*	3.5%
O=C(c1cc(-c2ccc3c(c2)OCO3)on1)N1CCOCC1	7.94µM*	-8.3%	-6.5%	10µM*	?
CC(=O)Oc1ccc(/C=N/NC(=S)Nc2ccccc2)cc1	2.51µM*	0.0%	5.7%	2µM*	?
COC(=O)c1ccccc1NC(=O)COC(=O)CO/N=C(\C)c1ccc2c(c1)OCO2	7.3%	-7.6%	?	-3.4%	20.3%
COc1cccc(/C=C/C(=O)NCCc2ccc(OC)c(OC)c2)c1	-0.1%	-8.3%	1.4%	-2.5%	-0.7%
SMILES	Gal4-VP16 FLuc	SW480 rerep	MCF10A rerep	RORg inh	ELG1 repair inh
CCOC(=O)C1(CCc2ccccc2)CCN(Cc2nccn2CC)CC1	11.2µM*	1.6%	19.7%	7.08µM*	?
C[C@@H](NC(=O)c1[nH]cnc1C(=O)Nc1ccccc1)c1ccccc1	/	-31.3%[9.22 µM]	?	/	?
Cc1cc(NC(=O)c2ccccc2)n(-c2nc3ccccc3[nH]2)n1	2.82µM*	5.7%	7.5%	1µM*	-9.1%
O=C(/C=C/c1ccco1)Nc1ccc(Oc2ccc(Cl)cc2)cc1	-11.2%	?	4.61µM*	19.3%	-26.6%
CCn1c2ccccc2c2cc([N+](=O)[O-])ccc21	-1.7%	-98.9%	12.6%	-14.7%	0.7%
O=C(Cc1ccccc1)NCc1ccncc1	?	2.3%	7.3%	6.31µM*	?
CCOC(=O)c1ccc(N2CCN(c3ccccc3F)CC2)c(NC(=O)Nc2cccc(OC)c2)c1	-5.0%	-3.5%	19.1%	31.7%	16.4µM*
COc1nn(CC(=O)N2N=C(C)CC2(O)C(F)(F)F)cc1[N+](=O)[O-] (stereo unspecified)	-1.1%	-2.8%	1.2%	3.16µM*	10.8%
C[n+]1cccc(O)c1SCc1ccccc1	/	10.1%	3.3%	/	-16.2%
C/C(CC(=O)Nc1ccc([N+](=O)[O-])cc1)=N\NC(=O)c1ccccc1[N+](=O)[O-]	8.0%	-2.5%	-1.7%	-24.5%	-1.3%
O=C(c1ccco1)N1CCN(c2ncnc3c2cnn3-c2ccccc2)CC1	2.9%	-7.0%	?	26.9%	-11.4%
CC(=O)N1CCc2cc(S(=O)(=O)NCCC(=O)NCCc3ccc(C)cc3)ccc21	3.55µM*	2.5%	8.9%	?	?
CCN(CC)C(=O)CC(c1ccc(F)cc1)c1ccc(OC(C)C)cc1 (stereo unspecified)	-1.6%	/	/	?	-9.7%
CCC(C)C(=O)Nc1nc(C)c(-c2csc(Nc3ccc(Cl)cc3)n2)s1 (stereo unspecified)	10µM*	9.2%	?	-44.1%	8.2µM*
CCOC(=O)NC(=S)c1ccc[nH]1	?	-1.7%	-2.8%	12.6µM*	14.2%
COC(=O)c1c(NC(=O)c2nc3nc(C)cc(C(F)F)n3n2)sc2c1CCC2	-21.1%	-1.3%	39.4%	-2.6%	23.1µM*
O=C(NC1CCCCCCC1)c1cnccn1	13.5%	-10.4%	0.2%	?	?
